Data as given in PubChem BioAssay AID1159580 (chemical genetic matrix, 2015).
Screen size: about 5,500 compounds; about 2,000 (36%) were called active. About 18% were inconclusive and are not listed. Rule as the data show it: active = normalized growth mostly below about 0.91 (no sharp cut-off); inconclusive = no clear call, values can overlap the other calls; inactive = mostly above about 0.92. Some of the results follow.

Test: chemical genetic growth profiling, strain panel (AID 1159580);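 also: tested at 20 µM; growth read once vehicle control cultures reached saturation at 30 °C; 1 = growth at the plate median or of vehicle wells; lower values mean less growth of the strain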
Conditions: growth OD

Measured: normalized growth

NS(=O)(=O)c1cc2c(cc1Cl)NC(CSCc1ccccc1)=NS2(=O)=O
inactive: S. cerevisiae deletion strains, locus YJR075W, strain HOC1, hits give low values 0.971 | S. cerevisiae deletion strains, locus YKL009W, strain mrt4, hits give low values 0.99 | S. cerevisiae deletion strains, locus YKL068W, hits give low values 0.988 | S. cerevisiae deletion strains, locus YKL085W, strain MDH1 (second series), hits give low values 0.998 | S. cerevisiae deletion strains, locus YKL085W, strain MDH1, hits give low values 0.998 | S. cerevisiae deletion strains, locus YKL160W, strain elf1, hits give low values 1.01 | S. cerevisiae deletion strains, locus YKL190W, strain CNB1, hits give low values 0.987 | S. cerevisiae deletion strains, locus YKR001C, strain vps1, hits give low values 0.982 | S. cerevisiae deletion strains, locus YKR026C, strain gcn3, hits give low values 1.02 | S. cerevisiae deletion strains, locus YKR091W, strain srl3, hits give low values 1.02 | S. cerevisiae deletion strains, locus YLL001W, strain dnm1, hits give low values 1.03 | S. cerevisiae deletion strains, locus YLL026W, hits give low values 1.02 | S. cerevisiae deletion strains, locus YLL041C, strain sdh2, hits give low values 1.02 | S. cerevisiae deletion strains, locus YLR027C, strain aat2, hits give low values 1.02 | S. cerevisiae deletion strains, locus YLR039C, strain RIC1, hits give low values 1.05 | S. cerevisiae deletion strains, locus YLR058C, strain SHM2, hits give low values 0.982 | S. cerevisiae deletion strains, locus YLR102C, strain apc9, hits give low values 0.986 | S. cerevisiae deletion strains, locus YLR113W, strain HOG1, hits give low values 0.97 | S. cerevisiae deletion strains, locus YLR221C, strain rsa3, hits give low values 1.02 | S. cerevisiae deletion strains, locus YLR258W, strain gsy2, hits give low values 0.994 | S. cerevisiae deletion strains, locus YLR262C, strain YPT6 (second series), hits give low values 1.05 | S. cerevisiae deletion strains, locus YLR262C, strain YPT6, hits give low values 1.04 | S. cerevisiae deletion strains, locus YLR268W, strain sec22, hits give low values 0.992 | S. cerevisiae deletion strains, locus YLR320W, strain mms22, hits give low values 0.976 | S. cerevisiae deletion strains, locus YLR330W, strain CHS5, hits give low values 0.987 | S. cerevisiae deletion strains, locus YLR342W, strain FKS1 (second series), hits give low values 1.01 | S. cerevisiae deletion strains, locus YLR342W, strain FKS1, hits give low values 1.02 | S. cerevisiae deletion strains, locus YLR357W, strain rsc2, hits give low values 1.02 | S. cerevisiae deletion strains, locus YLR370C, strain arc18, hits give low values 1.01 | S. cerevisiae deletion strains, locus YLR371W, strain rom2, hits give low values 0.974 | S. cerevisiae deletion strains, locus YLR384C, strain iki3, hits give low values 1.02 | S. cerevisiae deletion strains, locus YLR418C, strain cdc73, hits give low values 0.994 | S. cerevisiae deletion strains, locus YML016C, strain PPZ1, hits give low values 0.987 | S. cerevisiae deletion strains, locus YML032C, strain rad52, hits give low values 0.995 | S. cerevisiae deletion strains, locus YML120C, strain ndi1, hits give low values 1.04 | S. cerevisiae deletion strains, locus YML124C, strain tub3, hits give low values 0.995 | S. cerevisiae deletion strains, locus YMR058W, strain fet3, hits give low values 1.02 | S. cerevisiae deletion strains, locus YMR078C, strain ctf18, hits give low values 0.983 | S. cerevisiae deletion strains, locus YMR125W, strain sto1, hits give low values 1.01 | S. cerevisiae deletion strains, locus YMR129W, hits give low values 1.03 | S. cerevisiae deletion strains, locus YMR205C, strain PFK2, hits give low values 1.02 | S. cerevisiae deletion strains, locus YMR223W, strain ubp8, hits give low values 0.985 | S. cerevisiae deletion strains, locus YMR231W, strain pep5, hits give low values 1.01 | S. cerevisiae deletion strains, locus YMR263W, strain SAP30, hits give low values 0.977 | S. cerevisiae deletion strains, locus YMR307W, strain GAS1, hits give low values 0.971 | S. cerevisiae deletion strains, locus YNL067W, strain RPL9B, hits give low values 0.959 | S. cerevisiae deletion strains, locus YNL071W, strain lat1, hits give low values 0.978 | S. cerevisiae deletion strains, locus YNL153C, strain GIM3, hits give low values 0.966 | S. cerevisiae deletion strains, locus YNL183C, strain NPR1, hits give low values 0.909 | S. cerevisiae deletion strains, locus YNL209W, strain ssb2, hits give low values 1 | S. cerevisiae deletion strains, locus YNL233W, strain BNI4, hits give low values 0.958 | S. cerevisiae deletion strains, locus YNL248C, strain rpa49, hits give low values 1 | S. cerevisiae deletion strains, locus YNL250W, strain rad50, hits give low values 0.978 | S. cerevisiae deletion strains, locus YNL271C, strain bni1, hits give low values 0.998 | S. cerevisiae deletion strains, locus YNL298W, strain CLA4, hits give low values 0.982 | S. cerevisiae deletion strains, locus YNL307C, strain MCK1, hits give low values 0.983 | S. cerevisiae deletion strains, locus YNL322C, strain KRE1 (second series), hits give low values 1.02 | S. cerevisiae deletion strains, locus YNL322C, strain KRE1, hits give low values 0.994 | S. cerevisiae deletion strains, locus YNR049C, strain mso1, hits give low values 1.02 | S. cerevisiae deletion strains, locus YNR052C, strain pop2, hits give low values 0.981 | S. cerevisiae deletion strains, locus YOL012C, strain htz1 0.861 | S. cerevisiae deletion strains, locus YOL147C, strain pex11, hits give low values 0.985 | S. cerevisiae deletion strains, locus YOR001W, strain rrp6, hits give low values 1.04 | S. cerevisiae deletion strains, locus YOR061W, strain CKA2, hits give low values 1 | S. cerevisiae deletion strains, locus YOR069W, strain VPS5, hits give low values 0.987 | S. cerevisiae deletion strains, locus YOR070C, strain gyp1, hits give low values 1 | S. cerevisiae deletion strains, locus YOR080W, strain dia2, hits give low values 1.03 | S. cerevisiae deletion strains, locus YOR083W, strain WHI5, hits give low values 1.05 | S. cerevisiae deletion strains, locus YOR106W, strain vam3, hits give low values 1.03 | S. cerevisiae deletion strains, locus YOR136W, strain idh2, hits give low values 0.979 | S. cerevisiae deletion strains, locus YOR144C, strain elg1, hits give low values 0.987 | S. cerevisiae deletion strains, locus YOR184W, strain ser1, hits give low values 0.985 | S. cerevisiae deletion strains, locus YOR231W, strain MKK1, hits give low values 0.959 | S. cerevisiae deletion strains, locus YOR265W, strain rbl2, hits give low values 1.01 | S. cerevisiae deletion strains, locus YOR270C, strain vph1, hits give low values 1.05 | S. cerevisiae deletion strains, locus YOR290C, strain snf2, hits give low values 1.01 | S. cerevisiae deletion strains, locus YOR316C, strain cot1, hits give low values 0.973 | S. cerevisiae deletion strains, locus YPL051W, strain arl3, hits give low values 1.02 | S. cerevisiae deletion strains, locus YPL078C, strain atp4, hits give low values 1.06 | S. cerevisiae deletion strains, locus YPL106C, strain sse1, hits give low values 0.973 | S. cerevisiae deletion strains, locus YPL240C, strain hsp82, hits give low values 1.01 | S. cerevisiae deletion strains, locus YPL256C, strain CLN2, hits give low values 0.935 | S. cerevisiae deletion strains, locus YPR119W, strain clb2, hits give low values 0.98 | S. cerevisiae deletion strains, locus YPR141C, strain kar3, hits give low values 0.973 | S. cerevisiae deletion strains, locus YPR163C, strain tif3, hits give low values 0.982 | S. cerevisiae deletion strains, locus YPR167C, strain met16, hits give low values 0.989 | S. cerevisiae deletion strains, strain wtn01, hits give low values 0.967 | S. cerevisiae strains, strain wild type, hits give low values 0.992
